{"source": "PubChem BioAssay AID463173", "about": "(ICCB-Longwood Screening Facility, Harvard Medical School, 2010)", "note": "The campaign covered roughly 52,000 compounds. About 4,300 (8.3%) were called active. Rule as the data show it: active = survival mostly below about 52% (no sharp cut-off); inactive = mostly above about 56%. What follows is part of a selection rich in actives, with near analogues and random picks from the rest."}
{"test_system": "DeltatarO mutant", "experiment": "S. aureus survival, RN4220 and DeltatarO strains – OD600, teichoic acid synthesis inhibitors, primary screen (AID 463173)", "settings": "S. aureus RN4220 wild type/DeltatarO growth, OD600, 18 h, active compounds read low, screened at 18.75 µg/mL (by protocol)"}
{"smiles": "O=C(NCCCc1nc2ccccc2n1Cc1ccc(Cl)cc1Cl)c1ccco1", "survival": "58% (inactive)"}
{"smiles": "CC(=O)Nc1ccc(NC(=O)c2oc3c(c2C)-c2nn(Cc4ccccc4Cl)cc2CC3)cc1", "survival": "61% (inactive)"}
{"smiles": "O=C(/C(=N/O)n1cncn1)c1ccc(Cl)cc1Cl", "survival": "72% (inactive)"}
{"smiles": "Cc1ccc(N2C(=O)CS(=O)(=O)C23C(=O)N(Cc2ccccc2F)c2ccccc23)cc1Cl", "note": "(stereo not given)", "survival": "60% (inactive)"}
{"smiles": "CC(Sc1nc(NC(C)(C)C)nc(N(C)C)n1)C(=O)Nc1ccccc1", "note": "(stereo not given)", "survival": "68% (inactive)"}
{"smiles": "O=C(Cn1cccc1C(=O)c1ccccc1)NCc1ccc(Cl)cc1", "survival": "98% (inactive)"}
{"smiles": "CC(C)(C)C(=O)CSc1nnc(-c2ccccc2)o1", "survival": "85% (inactive)"}
{"smiles": "COc1ccc(CCNC(=O)c2cc(=O)[nH]c3ccc(S(=O)(=O)N4CCCCC4C)cc23)cc1OC", "note": "(stereo not given)", "survival": "117% (inactive)"}
{"smiles": "CSc1ccc(CCNC(=O)CCn2c(=O)c3cccn3c3cccnc32)cc1", "survival": "90% (inactive)"}
{"smiles": "COC(=O)c1ccccc1NC(=O)CCC(=O)N1CC(C)Sc2ccccc21", "note": "(stereo not given)", "survival": "42% (active)"}
{"smiles": "Cc1ccc(/C=C/c2onc(C)c2S(=O)(=O)N2CCC(C(=O)Nc3cc(C)ccc3C)CC2)cc1", "survival": "78% (inactive)"}
{"smiles": "COc1ccc(Cn2c(CNS(=O)(=O)c3ccc(C)c(C)c3)nc3cccnc32)cc1", "survival": "17% (active)"}
{"smiles": "Cc1cc(C)cc(-n2ccnc(NCCc3ccccc3)c2=O)c1", "survival": "101% (inactive)"}
{"smiles": "Cc1ccc(-c2nnc(SCC(=O)N3CCc4ccccc43)o2)cc1", "survival": "95% (inactive)"}
{"smiles": "COc1ccc(-c2cn3nc(SCC(=O)Nc4ccc(C)c(Cl)c4)ccc3n2)cc1", "survival": "94% (inactive)"}
{"smiles": "CCc1ccc(-c2nc(CSCC(=O)NCc3ccc(C)cc3)c(C)o2)cc1", "survival": "-3% (active)"}
{"smiles": "CCCOc1cccc(C(=O)N(Cc2ccc(C)o2)C2CCS(=O)(=O)C2)c1", "note": "(stereo not given)", "survival": "90% (inactive)"}
{"smiles": "Cc1cc(Nc2ccccc2Cl)n2nc(-c3ccco3)nc2n1", "survival": "88% (inactive)"}
{"smiles": "CN(C(=O)C1CCCN(c2ncnc3c2nc2n3CCCCC2)C1)c1ccccc1F", "note": "(stereo not given)", "survival": "81% (inactive)"}
{"smiles": "CCn1cc(/C=C(\\NC(=O)c2ccc(OC)cc2)C(=O)NCCCn2ccnc2)c2ccccc21", "survival": "108% (inactive)"}
{"smiles": "Cn1nc(C(=O)N2CCN(c3ccccc3F)CC2)c2c1-c1ccccc1S(=O)(=O)C2", "survival": "60% (inactive)"}
{"smiles": "Cc1ccc(-c2nn(CO)c(=S)o2)cc1", "survival": "48% (active)"}
{"smiles": "N#Cc1cn(CC(=O)NCc2ccccc2)c2ccccc12", "survival": "87% (inactive)"}
{"smiles": "CCOc1ccc(N2CC(c3nc4ccccc4n3CCC3CCCCC3)CC2=O)cc1", "note": "(stereo not given)", "survival": "33% (active)"}
{"smiles": "CCOc1ccccc1CNC(=O)CCCn1c(=O)c2cccn2c2ccc(F)cc21", "survival": "33% (active)"}
{"smiles": "Cc1cccc(C(c2sc3nc(-c4ccco4)nn3c2O)N2CCN(c3ccccc3)CC2)c1", "note": "(stereo not given)", "survival": "76% (inactive)"}
{"smiles": "O=C(NCCc1ccc(Cl)cc1)c1ccc2c(c1)N(Cc1c(F)cccc1Cl)C(=O)CS2", "survival": "44% (active)"}
{"smiles": "COC(=O)CN1C(C(=O)c2ccccc2)=C(OC(=O)c2ccc(F)cc2)c2ccccc2S1(=O)=O", "survival": "56% (inactive)"}
{"smiles": "Cn1c(-c2ccccc2)cnc1NC(=O)c1ccc(F)cc1", "survival": "81% (inactive)"}
{"smiles": "Cc1cc(F)ccc1Nc1nc2ccc(Cl)cc2n2cnnc12", "survival": "90% (inactive)"}
{"smiles": "NS(=O)(=O)c1ccc(Nc2nc3nonc3nc2Nc2ccc(S(N)(=O)=O)cc2)cc1", "survival": "122% (inactive)"}
{"smiles": "CC(NCc1ccc(F)cc1)C(=O)NC1CCCCC1", "note": "(stereo not given)", "survival": "79% (inactive)"}
{"smiles": "CCCN1C(=O)c2[nH]nc(-c3ccccc3O)c2C1c1ccc(OCc2ccccc2)c(OCC)c1", "note": "(stereo not given)", "survival": "40% (active)"}
{"smiles": "O=c1c2sc3ccccc3c2n(Cc2cccc(F)c2)c(=O)n1Cc1ccccc1", "survival": "78% (inactive)"}
{"smiles": "Cc1cc(C)c(-c2csc(-c3cc4ccccc4oc3=O)n2)cc1C", "survival": "31% (active)"}
{"smiles": "Cc1cc(N2CCC(C)CC2)nc2ccc(NC(=O)CCC(=O)N3CCN(c4cccc(C(F)(F)F)c4)CC3)cc12", "survival": "31% (active)"}
{"smiles": "Cn1c(=N)n(CC(=O)c2ccc(-c3ccccc3)cc2)c2ccccc21", "survival": "106% (inactive)"}
{"smiles": "Cc1nc(-c2ccccc2)sc1-c1ccc(SCC(=O)Nc2ccc(F)cc2F)nn1", "survival": "19% (active)"}
{"smiles": "O=C(NC1CCCCC1)c1c[nH]c2ccc(S(=O)(=O)Nc3ccccc3F)cc2c1=O", "survival": "83% (inactive)"}
{"smiles": "O=C(Nc1cccc(Cl)c1)c1cc(S(=O)(=O)N2CCCc3ccccc32)ccc1F", "survival": "108% (inactive)"}
{"smiles": "CC(C)N(C(C)C)S(=O)(=O)c1ccccc1", "survival": "100% (inactive)"}
{"smiles": "Cc1cccc(C)c1-n1ncc(C(=O)NCCCN2CCC(C)CC2)c1C1CCN(C(=O)OC(C)(C)C)CC1", "survival": "91% (inactive)"}
{"smiles": "CC(C)(C)C(=O)NCCc1nc2ccccc2n1CCCCOc1ccccc1", "survival": "41% (active)"}
{"smiles": "CCc1ccccc1NC(=O)C1CCN(c2nn3c(=O)cc(C)nc3s2)CC1", "survival": "81% (inactive)"}
{"smiles": "Cc1ccc(C2=Nc3ccccc3N=C(c3ccc(F)cc3)C2)c(O)c1", "survival": "60% (inactive)"}
{"smiles": "O=C(c1ccccc1)N(Cc1nc2ccccc2c(=O)[nH]1)C1CCCC1", "survival": "70% (inactive)"}
{"smiles": "CCOc1ccc(-c2cc(C(=O)N3CCN(c4cc(Cl)ccc4C)CC3)c3ccccc3n2)cc1", "survival": "58% (inactive)"}
{"smiles": "CCc1ccc(NC(=O)C2CCN(S(=O)(=O)c3cccc(-c4noc(C)n4)c3)CC2)cc1", "survival": "77% (inactive)"}
{"smiles": "Cc1ccc(C(C)C)cc1S(=O)(=O)Nc1ccccn1", "survival": "101% (inactive)"}
{"smiles": "CCOc1ccc(C(=O)N2CCC(c3nc(-c4ccc(S(=O)(=O)N5CCCC5)cc4)no3)CC2)cc1", "survival": "92% (inactive)"}
{"smiles": "Cc1nn(Cc2ccc(F)cc2)c(C)c1NC(=O)c1noc2c1CCc1ccccc1-2", "survival": "63% (inactive)"}
{"smiles": "CCOC(=O)c1cnc2c(C)cccc2c1Nc1ccc(OC(C)C)cc1", "survival": "2% (active)"}
{"smiles": "CC(C(=O)Nc1cccc(C#N)c1)n1nc(-c2ccccc2)c2c(c1=O)CCCC2", "note": "(stereo not given)", "survival": "20% (active)"}
{"smiles": "Cc1cc(C(=O)Nc2ccc(C(C)C)cc2)c2c(C)nn(-c3ccccc3)c2n1", "survival": "73% (inactive)"}
{"smiles": "CN(C)c1ccc(CNC(=O)CN2CCSc3ccc(S(=O)(=O)N(C)C)cc32)cc1", "survival": "66% (inactive)"}
{"smiles": "CCC(CC)c1nn2c(=O)cc(COc3ccc(NC(=O)c4ccccc4C)cc3)nc2s1", "survival": "81% (inactive)"}
{"smiles": "CC1CCN(c2nc3ccccc3nc2C(F)(F)F)CC1", "survival": "75% (inactive)"}
{"smiles": "COc1cccc(CN(C(=O)c2oc3ccc(Br)cc3c2C)C2CCS(=O)(=O)C2)c1", "note": "(stereo not given)", "survival": "40% (active)"}
{"smiles": "CCC1CCCCN1C(=O)CSc1nc2c([nH]c3ccccc32)c(=O)n1-c1cccc(OC)c1", "note": "(stereo not given)", "survival": "66% (inactive)"}
{"smiles": "Cc1c(C(=O)N(Cc2ccc(N(C)C)cc2)Cc2ccco2)oc2cc(Br)ccc12", "survival": "68% (inactive)"}
{"smiles": "Cc1ccc(CSc2oc(-c3ccco3)nc2S(=O)(=O)c2ccc(C)cc2)cc1", "survival": "62% (inactive)"}
{"smiles": "Cc1ccc(CNc2nc3c(c(=O)n(C)c(=O)n3C)n2Cc2ccc(Cl)cc2)cc1", "survival": "54% (inactive)"}
{"smiles": "COc1ccc(NC(=O)c2ccc3c(c2)sc2nc(-c4ccc(OC)cc4)cn23)cc1", "survival": "61% (inactive)"}
{"smiles": "O=C(Nc1cccc2cccnc12)c1cccc2c(Br)cccc12", "survival": "70% (inactive)"}
{"smiles": "Cc1cccn2c(=O)cc(COc3ccc(NC(=O)c4cccc(F)c4)cc3)nc12", "survival": "17% (active)"}
{"smiles": "CCCc1ccc(OCC(=O)Nc2sc3c(c2C(=O)OCC)CCC(C(C)(C)C)C3)cc1", "note": "(stereo not given)", "survival": "125% (inactive)"}
{"smiles": "Cc1cc(C)c2oc(-c3ccc(NC(=O)COc4ccccc4C)cc3)nc2c1", "survival": "67% (inactive)"}
{"smiles": "Cc1ccc(C)c(S(=O)(=O)c2nnn3c2nc(NC2CCCCC2)c2sccc23)c1", "survival": "40% (inactive)"}
{"smiles": "CCc1ccccc1N(C)C(=O)c1cn(CC(C)C)c(=O)c2cc(OC)c(OC)cc12", "survival": "73% (inactive)"}
{"smiles": "Cc1ccc(Nc2c(-c3ccc(C)s3)nc3ncccn23)cc1", "survival": "9% (active)"}
{"smiles": "Cc1nc(SCC(N)=O)c2c3c(sc2n1)CCCC3", "survival": "80% (inactive)"}
{"smiles": "COc1cc2c(cc1NC(=O)C(C)Oc1ccc(Cl)cc1Cl)oc1ccccc12", "note": "(stereo not given)", "survival": "38% (active)"}
{"smiles": "Cc1ccc(-c2nc(CS(=O)CC(=O)NCc3ccccc3Cl)c(C)o2)cc1", "note": "(stereo not given)", "survival": "54% (active)"}
{"smiles": "CCOC(=O)COc1ccc(CC)cc1C(=O)c1ccn2nc(-c3ccc(C)cc3)cc2n1", "survival": "75% (inactive)"}
{"smiles": "Cc1cccc(-c2nc3c4ccccc4nc(N4CCN(c5ccc(F)cc5)CC4)n3n2)c1", "survival": "65% (inactive)"}
{"smiles": "CCCCN(C)C(=O)c1ccc2c(c1)N(Cc1cccc(Cl)c1)C(=O)c1ccccc1S2=O", "note": "(stereo not given)", "survival": "99% (inactive)"}
{"smiles": "COc1ccc(C2CC(=O)c3c([nH]c(C(=O)OC4CCCC4)c3C)C2)cc1OC", "note": "(stereo not given)", "survival": "128% (inactive)"}
{"smiles": "CCN(CC)S(=O)(=O)c1ccc2c(c1)c(=O)c(C(=O)NCc1ccccc1OC)cn2C", "survival": "71% (inactive)"}
{"smiles": "CCOC(=O)c1ccc(NC(=O)CSc2nnc3c4ccccc4n(CC)c3n2)cc1", "survival": "72% (inactive)"}
{"smiles": "Cc1oc(-c2ccccc2F)nc1CS(=O)CC(=O)NC(C)C", "note": "(stereo not given)", "survival": "89% (inactive)"}
{"smiles": "CCc1ccccc1Nc1sc(C(=O)c2ccccc2)c(N)c1S(=O)(=O)c1ccccc1", "survival": "119% (inactive)"}
{"smiles": "CCS(=O)(=O)c1ncc(N(Cc2ccccc2)Cc2ccco2)c(C(=O)Nc2cccc(Cl)c2C)n1", "survival": "60% (inactive)"}
{"smiles": "COC(=O)C1CCN(C(c2ccccc2)c2sc3nc(-c4ccco4)nn3c2O)CC1", "note": "(stereo not given)", "survival": "57% (inactive)"}
{"smiles": "COc1cccc(CNC(=O)C2(c3cccs3)CCOCC2)c1", "survival": "92% (inactive)"}
{"smiles": "Cn1nccc1C(=O)NCc1ccc2c(c1)CCN2C(=O)c1ccc(F)cc1", "survival": "65% (inactive)"}
{"smiles": "COc1ccc(/C=C/c2nc(C#N)c(N3CCC(C)CC3)o2)cc1OC", "survival": "81% (inactive)"}
{"smiles": "CC(C)(C)C(=O)CSc1nc2ccsc2c(=O)n1Cc1ccccc1F", "survival": "126% (inactive)"}
{"smiles": "CCOC(=O)c1cnc(SC)nc1Nc1ccccc1", "survival": "84% (inactive)"}
{"smiles": "CCc1ccc2occ(CC(=O)Nc3c(C(=O)c4ccccc4)oc4ccccc34)c2c1", "survival": "95% (inactive)"}
{"smiles": "N#Cc1c(-n2ncnc2-c2cccc(Br)c2)sc2c1CCCCC2", "survival": "23% (active)"}
{"smiles": "CCCc1nc2sc3c(N4CCC(C)CC4)ncnc3c2c2c1CCCC2", "survival": "61% (inactive)"}
{"smiles": "Cc1cccc(CNC(=O)c2oc3c(c2C)-c2nn(Cc4cccc(Cl)c4)cc2CC3)c1", "survival": "97% (inactive)"}
{"smiles": "O=C(CSc1nc2c(c(=O)[nH]1)CCC2)Nc1ccccc1F", "survival": "73% (inactive)"}
{"smiles": "COc1cc(C2CC(=O)N(c3ccc(C)c(Cl)c3)C3=C2C(=O)OC3)cc(OC)c1OC", "note": "(stereo not given)", "survival": "72% (inactive)"}
{"smiles": "CCOc1ccc(NC(=O)CSc2ncc3c(n2)-c2ccccc2N(C)S3(=O)=O)cc1", "survival": "75% (inactive)"}
